Bioassay records deposited in PubChem by several laboratories.
CYP2C9 activ: increases human cytochrome P450 2C9 activity; activation factor at 5 µM; P11712; actives 1.4% (n = 96,000); recombinant CYP2C9, luciferin-H conversion, luminescence; stronger effect = higher value; factor 1 = untreated enzyme, 0 = blocked;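 active = activation factor of 2 or more for CYP2C9 at a 5 µM dose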;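 note: 0 = sulfaphenazole-blocked wells and 1 = vehicle-only wells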
CYP2C19 inhib: inhibitors of human CYP2C19; P33261; AID 778; actives 21% (n = 96,000); inhibition, % at 5 µM; CYP2C19 Supersomes, luciferin-H EGE luminescence, 30 min;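 active = CYP2C19 inhibition above a set limit at 5 µM in the primary screen, cut at about 50% in these data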;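 note: plate controls were negative control wells for no effect and 2.5 mM tranylcypromine positive control for full effect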
Target sequence (P33261 whole entry, looked up): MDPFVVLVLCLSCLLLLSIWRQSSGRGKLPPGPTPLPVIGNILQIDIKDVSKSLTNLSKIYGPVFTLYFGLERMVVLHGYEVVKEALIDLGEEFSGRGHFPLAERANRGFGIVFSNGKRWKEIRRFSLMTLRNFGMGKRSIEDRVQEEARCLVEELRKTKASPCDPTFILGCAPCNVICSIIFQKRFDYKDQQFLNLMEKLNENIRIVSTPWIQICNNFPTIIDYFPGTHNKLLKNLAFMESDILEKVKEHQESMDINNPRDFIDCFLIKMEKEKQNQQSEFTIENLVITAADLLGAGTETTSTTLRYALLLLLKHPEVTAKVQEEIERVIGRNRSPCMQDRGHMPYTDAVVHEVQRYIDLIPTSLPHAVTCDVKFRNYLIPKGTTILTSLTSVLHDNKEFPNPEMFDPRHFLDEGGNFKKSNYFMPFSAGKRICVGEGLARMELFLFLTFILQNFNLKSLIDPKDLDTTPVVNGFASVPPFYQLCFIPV
sEH activator: activators of human soluble epoxide hydrolase; activation, % at 2 µM; actives 0.04% (n = 91,000); P34913; AID 717; purified human sEH enzymatic activity, activator screen; in the data active = activation above about 37%
CYP2C9 inhib: human CYP2C9 inhibition | P11712 | CYP2C9 Supersomes, luciferin-H conversion, luminescence | inhibition, % at 5 µM | actives 20% (n = 96,000);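 active = blocking of liver enzyme CYP2C9 beyond about 50% at 5 µM, limit read from the data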
sEH inhibitor: soluble epoxide hydrolase (human) inhibition; inhibition, % at 2 µM; AID 707; actives 0.34% (n = 91,000); recombinant human sEH enzymatic activity assay; P34913; in the data active = inhibition above about 80%
CYP2C19 activ: activators of human cytochrome P450 2C19. recombinant CYP2C19, luciferin-H EGE luminescence; stronger effect = higher value; 0 = fully inhibited enzyme, 1 = untreated enzyme. activation factor at 5 µM. 96,000 tested, under 10 active;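 active = activation factor of at least 2 at 5 µM in the primary screen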;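 note: 0 = wells with 2.5 mM tranylcypromine and 1 = vehicle-only wells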
Active calls of the source: *; nt = not tested or not shown. Sampled rows, rich in hits. Any-hit rate of the full collection: about 27%.

SMILES	CYP2C9 activ	CYP2C19 inhib	sEH activator	CYP2C9 inhib	sEH inhibitor	CYP2C19 activ
O=C(Nc1ccc(Cl)cc1)NC1CCCCC1Cc1ccco1 (stereo not given)	0.4	10	nt	59*	nt	0.9
O=S(=O)(Nc1nc2ccccc2[nH]1)c1ccc(Cl)cc1	0.9	58*	1	6	-2	0.4
O=c1c2ccccc2nc(-c2ccccc2)n1Cc1ccc(Cl)cc1	0.2	77*	15	82*	-12	0.2
CCOC(=O)CCCCC(=O)c1[nH]c(=O)[nH]c1CSc1nc(-c2ccccc2)c(C#N)c(=O)[nH]1	0.1	46	-11	86*	10	0.5
COc1cc(C(O)P(=O)(OCC(C)C)OCC(C)C)cc(OC)c1OC (stereo not given)	0.9	23	6	13	-2	0.8
CCOC(=O)CSc1nnc(Cn2nnc(-c3ccccc3)n2)n1CC	1	-1	-13	-2	12	1
COc1ccc(-c2nnc3sc(C4CCCCC4)nn23)cc1OC	0.7	28	1	27	0	0.7
CC(c1ccccc1)C1CC(=O)N(Cc2ccco2)C1=O (stereo not given)	0.7	91*	8	34	-9	0.1
c1ccc(Cc2cc(-c3ccccc3)on2)cc1	nt	nt	-11	nt	8	nt
CCOC(=O)c1c(NC(=O)c2nn(CC)cc2Br)sc2c1CCCCC2	0.2	44	0	82*	2	0.6
CCC(CC)C(=O)N1c2ccc(F)cc2CCC1C (stereo not given)	0.3	43	-4	74*	5	0.6
O=C(COC(=O)c1cccs1)c1ccccc1	0.2	89*	7	78*	-6	0.1
COC(=O)c1ccc(C(=O)Nc2cc(Cl)ccc2Cl)cc1NC(=O)c1ccc(N(C)C)cc1	1	-8	nt	4	nt	1.1
COc1ccc(Sc2cc(C(F)(F)F)nc(-c3ccccn3)n2)cc1	0.3	40	-6	66*	8	0.6
CC(C)C[C@H](NC(=O)OC(C)(C)C)C(=O)N/N=C/c1ccc2nccnc2c1	0.8	-12	8	21	-5	1.1
CCOC(=O)N1CCN(CCC(=O)c2ccc(Cl)cc2)CC1	0.4	37	1	64*	4	0.6
CC(C)(O)C#CC#CCN1CCOCC1	0.9	-6	12	10	-10	1.1
Cn1nnnc1SCC(=O)N1CCN(c2cccc(Cl)c2)CC1	1.1	72*	8	-11	-7	0.3
CC1(C)CC(=O)c2cc(OCC(=O)N3CCN(c4ccccc4F)CC3)ccc2O1	0.5	68*	nt	49	nt	0.3
Cn1c(SCc2ccc(Cl)cc2)nc(C(F)(F)F)cc1=O	1	6	0	-3	3	0.9
COc1ccccc1OCCSc1nc2ccccc2c(=O)[nH]1	0.6	59*	-12	43	15	0.4
CC(=O)Oc1ccccc1-c1nc(C)nc(N(C)C(C)=O)n1	1.2	38	nt	-17	nt	0.6
Cc1ccc(Cn2ccc(NC(=O)CCSc3nc(-c4ccco4)cc(C(F)(F)F)n3)n2)cc1	0.1	81*	10	93*	-10	0.2
C=CCNC(=O)C1CCCN(S(C)(=O)=O)C1 (stereo not given)	1	5	15	-4	-18	1
CC(=O)SCC(C)C(=O)NCc1ccccc1 (stereo not given)	1	64*	5	0	-6	0.4
SMILES	CYP2C9 activ	CYP2C19 inhib	sEH activator	CYP2C9 inhib	sEH inhibitor	CYP2C19 activ
c1ccc(Cn2nnnc2C(c2ccccn2)N2CCN(c3ccccc3)CC2)cc1 (stereo not given)	0.5	61*	-67	46	67	0.4
COC(=O)C1=C(C)NC(C)=C(C(=O)OC)C1c1ccccn1	0.2	22	-7	83*	6	0.8
O=C(NC1CCCCC1)c1ccc(CN2CCOCC2)cc1	0.9	-17	6	11	-10	1.2
CCCN1C2CCCC1CC(NC(=O)c1cc(OC)c(OC)c(OC)c1)C2 (stereo not given)	1	2	3	0	-6	1
c1ccc(CCc2nn3c(Cc4ccccc4)nnc3s2)cc1	0.3	80*	-22	73*	20	0.2
COc1ccc(S(=O)(=O)N(CC(C)C)CC(C)C)c2cccnc12	0.1	44	-2	92*	1	0.6
O=C(O)COc1ccccc1O	1.1	-4	7	-8	-9	1
CCOC(=O)CC(=O)CSc1nc2cc(C)ccc2cc1C	1	-12	4	5	0	1.1
CC(=O)c1cccc(NC(=O)c2nccnc2C(=O)O)c1	0.9	-2	0	7	-3	1
CCc1nc2ccccc2c(C(=O)OCC(=O)NCCCN2CCCC2=O)c1C	1.3	21	-8	-28	9	0.8
COC(=O)c1cc2oc(C)cc2n1CC(=O)Nc1ccc(OC)c(OC)c1OC	0.4	59*	7	63*	-5	0.4
CCC(c1nnnn1Cc1ccc2c(c1)OCO2)N1CCN(c2ccc(F)cc2)CC1 (stereo not given)	0.1	43	2	87*	-2	0.6
CCn1cc(C(=O)NCc2cccc(F)c2)c(=O)c2cc(F)c(N3CCN(C(=O)c4ccco4)CC3)cc21	0.2	41	17	84*	-18	0.6
COc1ccccc1CC(=O)N1CCCc2ccccc21	2.6*	67*	15	-157	-12	0.3
O=C(c1cc(-c2ccccc2)on1)N1CCN(C(=O)c2ccco2)CC1	0.9	11	2	6	-2	0.9
Cc1cc(C(=O)CSc2nnc(N)s2)c(C)n1CCc1ccc(Cl)cc1	0.2	89*	-7	79*	6	0.1
Cc1ccc(CSc2nnc(-c3ccc4c(c3)OCO4)o2)cc1	0.8	13	0	15	1	0.9
C/C(N)=C(/C#N)C(=O)COC(=O)c1ccncc1	0.6	65*	16	42	-18	0.4
COCCCNC(NC(=O)c1ccc(Cl)cc1)C(Cl)(Cl)Cl (stereo not given)	0.7	43	-6	25	9	0.6
Cc1nc(OCc2ccccc2)c2sc3nc4c(cc3c2n1)COC(C)(C)C4	0.8	25	25	20	-27	0.8
N#Cc1cc2c(nc1SCc1cccnc1)CCCCC2	0.5	80*	8	50	-5	0.2
Cc1nc2ccccc2n1CCC(=O)Nc1cccc(F)c1	0.8	21	9	18	-10	0.8
COc1ccc(NC(=O)c2ccc(-n3nc(C)c[n+]3[O-])cc2)cc1	0.7	7	nt	29	nt	0.9
CC(C)(C)n1ncc2c(=O)n(CC(=O)N3CCCc4ccccc43)cnc21	0.9	28	-17	10	18	0.7
Cc1cc(=O)n2nc(N3CCC(C(=O)NC4CCCc5ccccc54)CC3)sc2n1 (stereo not given)	0.8	15	nt	21	nt	0.8
